# Where “and” joins values, the source holds several entries; their conditions need not be identical. Equal values may be shown once. Inconclusive results are not listed. Where a call stands in place of a potency, no number is given. Values without a mark were called inactive. Calls of active or inactive are those of the source. Unless noted, calls come from the whole dose curve; as a rule, active = well fitted curve in the direction sought with a large enough effect; inconclusive = small, poorly fitted or top-dose-only effect, or another doubt; inactive = no such curve, though single readings can be large; an effect the other way counts as inactive or inconclusive.
# Key:
# [1] = target: Calcium and integrin-binding protein 1 (Homo sapiens) (UniProt Q99828); assay: Validation qHTS for Identification of Calcium Integrin Binding protein 1 (CIB1) Competitor (AID 1508618)
# Chain of Calcium and integrin-binding protein 1 (Homo sapiens) (Q99828 whole entry, looked up): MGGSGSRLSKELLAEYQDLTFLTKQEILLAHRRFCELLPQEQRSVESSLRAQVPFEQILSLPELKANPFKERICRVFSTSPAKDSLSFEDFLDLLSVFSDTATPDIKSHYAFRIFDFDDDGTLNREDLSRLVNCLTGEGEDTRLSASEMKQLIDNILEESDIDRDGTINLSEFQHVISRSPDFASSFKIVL
# Summary of the method: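 In this qHTS validation, the LOPAC set (up to 114 uM) was tested for blocking CIB1 binding to a fluorescein-tagged alphaIIb peptide, with FP detection at 480/540 nm.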
# Papain (Carica papaya) = Papain (Carica papaya) (UniProt P00784); assay: Primary qHTS assay for inhibitors of the protease papain (AID 1645873);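 note: papain turnover of Z-FR-AMC read as the AMC fluorescence gain over 10 min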; note: potency is the fitted concentration of half-maximal effect
# Chain of Papain (Carica papaya) (P00784 whole entry, looked up): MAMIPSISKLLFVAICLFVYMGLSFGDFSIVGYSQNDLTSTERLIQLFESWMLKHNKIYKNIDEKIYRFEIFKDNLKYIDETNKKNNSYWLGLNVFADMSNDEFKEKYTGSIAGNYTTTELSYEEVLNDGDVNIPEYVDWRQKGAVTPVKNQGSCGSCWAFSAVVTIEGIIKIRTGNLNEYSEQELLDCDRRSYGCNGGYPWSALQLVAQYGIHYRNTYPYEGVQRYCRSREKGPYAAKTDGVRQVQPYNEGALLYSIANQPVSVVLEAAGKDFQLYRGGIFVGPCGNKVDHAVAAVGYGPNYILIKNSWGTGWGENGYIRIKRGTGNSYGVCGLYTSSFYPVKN
# [2] = target: Calcium and integrin-binding protein 1 (Homo sapiens) (UniProt Q99828); assay: Primary qHTS for Identification of Calcium Integrin Binding Protein 1 (CIB1) Competitor (AID 1508620);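 note: GST tagged CIB1 binding a fluorescein labelled alphaIIb integrin peptide tracer; top concentration of the series differs between compounds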
# Summary of the method: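 CIB1-GST (1 uM final) and compound incubated 15 min at room temperature before adding FITC-alphaIIb peptide tracer (100 nM final). Competition for binding read by fluorescence polarization (ex 480, em 540) after another 15 min at room temperature.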
# [3] = Primary qHTS for small molecule stabilizers of the endoplasmic reticulum resident proteome: Secreted ER Calcium Modulated Protein (SERCaMP) assay (AID 1508630)
# Summary of the method: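 GLuc-SERCaMP-expressing SH-SY5Y cells, pretreated 16 h with compound, are challenged with thapsigargin to empty ER calcium stores; after 4 h, coelenterazine is added directly to the medium and luminescence is imaged.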
# [4] = target: N-terminal Xaa-Pro-Lys N-methyltransferase 1 (Homo sapiens) (UniProt Q9BV86); assay: Confirmatory qHTS for Inhibitors of N-terminal methyltransferase 1 (NTMT1): MTaseGlo Assay (AID 1645874); note: potency is the fitted concentration of half-maximal effect; nearly all actives have a fitted effect of over 65% in size
# Chain of N-terminal Xaa-Pro-Lys N-methyltransferase 1 (Homo sapiens) (Q9BV86 whole entry, looked up): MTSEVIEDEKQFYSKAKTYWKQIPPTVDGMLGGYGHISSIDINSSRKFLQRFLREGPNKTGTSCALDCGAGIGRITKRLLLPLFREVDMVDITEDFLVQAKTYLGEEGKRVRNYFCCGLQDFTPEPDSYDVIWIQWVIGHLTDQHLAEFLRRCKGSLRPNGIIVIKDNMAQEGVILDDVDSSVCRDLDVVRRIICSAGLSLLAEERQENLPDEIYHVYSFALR
# Summary of the method: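 Compounds are incubated with 125 nM NTMT1 and 100 uM SAM for 15 min before the SPKRIA peptide (1 uM) starts a 30 min room-temperature methylation. SAH is measured by coupled luciferase luminescence and curves fitted to a Hill equation.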
# [5] = Primary qHTS for inhibitors of nuclear receptor binding SET domain protein 2 (NSD2) in an isogenic RCH-ACV NSD2 p.E1099K mutant (9B) (AID 1645876); note: nearly all actives have a fitted effect of over 70% in size; note: potency is the fitted concentration of half-maximal effect
# [6] = target: Cytochrome P450 2D6 (Homo sapiens) (UniProt P10635); assay: Cytochrome P450 family 2 subfamily D member 6 (CYP2D6) small molecule antagonists: luciferase biochemical (cell-free) qHTS assay (AID 1645840; active = well fitted curve in the direction sought with a large enough effect in the repeat runs; an effect the other way counts as inactive or inconclusive; note: nearly all actives have a fitted effect of over 55% in size)
# Chain of Cytochrome P450 2D6 (Homo sapiens) (P10635 whole entry, looked up): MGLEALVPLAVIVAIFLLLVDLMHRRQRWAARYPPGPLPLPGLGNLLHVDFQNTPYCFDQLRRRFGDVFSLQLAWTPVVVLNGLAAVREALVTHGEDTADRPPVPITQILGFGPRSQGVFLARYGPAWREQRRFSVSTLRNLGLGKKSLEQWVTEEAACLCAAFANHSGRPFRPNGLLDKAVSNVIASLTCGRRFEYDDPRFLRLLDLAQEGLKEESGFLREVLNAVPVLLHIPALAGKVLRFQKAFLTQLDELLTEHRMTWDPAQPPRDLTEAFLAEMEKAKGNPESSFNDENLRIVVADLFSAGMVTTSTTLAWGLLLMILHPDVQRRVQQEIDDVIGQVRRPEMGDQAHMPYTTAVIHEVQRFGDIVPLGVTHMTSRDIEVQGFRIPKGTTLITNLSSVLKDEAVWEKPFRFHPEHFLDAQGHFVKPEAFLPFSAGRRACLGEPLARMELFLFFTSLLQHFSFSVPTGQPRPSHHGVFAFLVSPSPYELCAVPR
# Summary of the method: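 P450-Glo luminescent screen: recombinant CYP2D6 enzyme–proluciferin substrate mix preincubated with compound 10 min at room temperature, then NADPH regeneration added for 1 h at room temperature. Detection reagent added for 20 min; luciferin light read as relative luminescence units.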
# [7] = Confirmatory qHTS to identify inhibitors of SARS-CoV-2 cell entry (AID 1645844; calls by dose curve; note: potency is the fitted concentration of half-maximal effect; nearly all actives have a fitted effect of over 45% in size); conditions: SARS-CoV-2 pseudotyped particle cell entry, luciferase
# Summary of the method: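 Luminescence from a luciferase reporter, read 48 hr after pseudotyped-particle addition, gives entry signal, normalised to spike-bearing PP wells and bald PP lacking fusion protein wells. Cells are Expi293F stably expressing human ACE2, compound-pretreated 1 hr.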
# [8] = Primary qHTS to identify inhibitors of SARS-CoV-2 cell entry (AID 1645846; calls by dose curve; note: potency is the fitted concentration of half-maximal effect; nearly all actives have a fitted effect of over 45% in size); conditions: activity change, negative = inhibition: at 57.1 µM (top of the series) unless noted
# Summary of the method: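 HEK293 cells stably expressing human ACE2, pre-treated 1 h with compound, then infected with MLV particles pseudotyped with Wuhan-Hu-1 spike (C-terminal 19-aa truncation). Luciferase luminescence after 48 h at 37 °C, normalised to spike PP and bald PP.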
# [9] = VSVG counterscreen qHTS to identify inhibitors of SARS-CoV-2 cell entry (AID 1645847; calls by dose curve; note: potency is the fitted concentration of half-maximal effect; nearly all actives have a fitted effect of over 65% in size); conditions: VSV-G pseudotyped particle entry, luciferase
# Summary of the method: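 HEK293-ACE2 cells (Expi293F, human ACE2) pretreated 1 h with compound, then infected with MLV-based VSV-G pseudotyped particles for 48 h at 37 C; luciferase luminescence normalized to VSV-G PP and bald PP wells.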
compound,measurement,setting,value
CC(N)Cc1c[nH]c2ccc(O)cc12 (stereo unspecified),Potency,[1],inactive
same,Potency,Papain (Carica papaya),inactive
COC1CC(=O)C23C(=O)NC(CC(C)C)C2C(C)=C(C)C(OO)C3/C=C(\C)CCC(O)C1O (stereo unspecified),Potency,[2],inactive
Nc1cc2c(ncn2CCOCP(=O)(O)O)c(=O)[nH]1,Potency,[1],inactive
same,Potency,Papain (Carica papaya),inactive
CCCN1CCc2cccc3c2[C@H]1Cc1ccc(O)c(O)c1-3,Potency,[1],inactive
same,outcome,[3],inactive
same,Potency,Papain (Carica papaya),inactive
CCCC[N+]1(C)C2CC(OC(=O)[C@H](CO)c3ccccc3)CC1C1OC12 (stereo partly specified),Potency,[1],inactive
same,Potency,Papain (Carica papaya),inactive
NCCc1ccc(S(=O)(=O)F)cc1,Potency,[1],inactive
same,Potency,Papain (Carica papaya),inactive
CC1C/C=C/C(O)C(O)CC/C=C/c2cc(O)cc(O)c2C(=O)O1 (stereo unspecified),Potency,[2],inactive
NC(C(=O)O)c1cc(=O)[nH]o1 (stereo unspecified),Potency,[1],inactive
same,outcome,[3],inactive
same,Potency,Papain (Carica papaya),inactive
N#CCCN,Potency,[1],inactive
same,Potency,Papain (Carica papaya),inactive
C[C@H]1C2Cc3ccc(O)cc3[C@@]1(C)CCN2CC1CC1,Potency,[1],inactive
same,Potency,Papain (Carica papaya),inactive
N=C(N)c1ccc(CS(=O)(=O)F)cc1,Potency,[1],inactive
same,outcome,[3],inactive
same,Potency,Papain (Carica papaya),inactive
CN1CCc2cccc(Cl)c2CC1,Potency,[1],inactive
same,Potency,Papain (Carica papaya),inactive
CC(C)(O)[C@H]1O[C@H]2CC[C@@]3(C)[C@@](O)(CC[C@H]4Cc5c([nH]c6ccccc56)[C@@]43C)C2=CC1=O,Potency,[2],inactive
CC(C)(C)OC(=O)NC1[C@H]2CNC[C@@H]12 (stereo partly specified),Potency,[1],inactive
same,Potency,Papain (Carica papaya),inactive
C=C(C)[C@H]1O[C@H]2CC[C@@]3(C)[C@@](O)(CC[C@H]4[C@@H]5OC(C)(C)[C@H]6C[C@@H]7C(=C)Cc8c(Cl)cc9[nH]c(c5c9c8[C@@]76O)[C@@]43C)[C@]23O[C@@H]3[C@H]1O,Potency,[2],inactive
NC(=O)COc1c(F)cc(SCCNS(=O)(=O)c2ccccc2)cc1F,Potency,[1],inactive
same,Potency,Papain (Carica papaya),inactive
O=c1ccc2[nH]cc(C3=CCNCC3)c2[nH]1,Potency,[1],inactive
same,outcome,[3],inactive
same,Potency,Papain (Carica papaya),25.1 µM (active)
COC(=O)N1CCN(C(=O)Cc2ccc(Cl)c(Cl)c2)C(CN2CCCC2)C1 (stereo unspecified),Potency,[1],inactive
same,outcome,[3],inactive
same,Potency,Papain (Carica papaya),inactive
CC(C)(C)c1cc(C=C(C#N)C#N)cc(C(C)(C)C)c1O,Potency,[1],inactive
same,outcome,[3],inactive
same,Potency,Papain (Carica papaya),inactive
same,Potency,[4],38.8 µM (active)
N[C@@]1(C(=O)O)CC[C@@H](C(=O)O)C1,Potency,[1],inactive
same,outcome,[3],inactive
same,Potency,Papain (Carica papaya),inactive
O=C1/C(=C/c2ccccc2)C[C@@]2(O)[C@H]3Cc4ccc(O)c5c4[C@@]2(CCN3CC2CC2)[C@H]1O5,Potency,[1],inactive
same,Potency,Papain (Carica papaya),inactive
C[N+]1(C)C2CCC1CC(OC(=O)c1c[nH]c3ccccc13)C2 (stereo unspecified),Potency,[1],inactive
same,Potency,Papain (Carica papaya),inactive
Cc1o[nH]c(=O)c1CC(N)C(=O)O (stereo unspecified),Potency,[1],inactive
same,outcome,[3],inactive
same,Potency,Papain (Carica papaya),inactive
O=C1CC[C@@]2(O)C3Cc4ccc(O)c5c4C2(CCN3CC2CC2)[C@H]1O5 (stereo partly specified),Potency,[1],inactive
same,outcome,[3],inactive
same,Potency,Papain (Carica papaya),inactive
O=S1(=O)N(CCN2CC=C(c3c[nH]c4cc(F)ccc34)CC2)c2cccc3c2N1CCC3,Potency,[1],inactive
same,outcome,[3],inactive
same,Potency,Papain (Carica papaya),inactive
O=C(NC1CN2CCC1CC2)c1cc2ccoc2cn1 (stereo unspecified),Potency,[1],inactive
same,Potency,Papain (Carica papaya),inactive
C[C@@H]1O[C@@H](O[C@H]2C[C@@H](O)[C@]3(CO)[C@@H]4C(CC[C@]3(O)C2)[C@@]2(O)CC[C@H]([C@@H]3COC(=O)C3)[C@@]2(C)C[C@H]4O)[C@H](O)[C@H](O)[C@H]1O (stereo partly specified),Potency,[1],inactive
same,outcome,[3],inactive
same,Potency,Papain (Carica papaya),inactive
CCCN(CCC)[C@@H]1CCc2cccc(O)c2C1,Potency,[1],inactive
same,outcome,[3],inactive
same,Potency,Papain (Carica papaya),inactive
C[C@@](O)(COc1ccc(C#N)cc1)C(=O)Nc1ccc(C#N)c(C(F)(F)F)c1,Potency,[2],inactive
CCCn1c(=O)c2[nH]c(C3CCCC3)nc2n(CCCOC(=O)c2ccc(S(=O)(=O)F)cc2)c1=O,Potency,[1],inactive
same,outcome,[3],inactive
same,Potency,Papain (Carica papaya),inactive
CCCCCOc1cc2c(cc1-c1cc(/C=C/C(=O)O)ccc1O)C(C)(C)CCC2(C)C,Potency,[2],inactive
OCc1cnc[nH]1,Potency,[1],inactive
same,outcome,[3],inactive
same,Potency,Papain (Carica papaya),inactive
CCCN1CCC[C@@H](c2cccc(O)c2)C1,Potency,[1],inactive
same,outcome,[3],inactive
same,Potency,Papain (Carica papaya),inactive
CCNC(=O)[C@H]1O[C@@H](n2cnc3c(N)ncnc32)[C@H](O)[C@@H]1O,Potency,[1],inactive
same,outcome,[3],inactive
same,Potency,Papain (Carica papaya),inactive
CC1=CC2/C=C(\C)CCC(O)C3OC(C)(C)OC3CC(=O)OC23C(=O)NC(CC(C)C)C3C1C (stereo unspecified),Potency,[2],inactive
C/C=C(\C)C(=O)OC1CC2C(CC=C3CC(OC4CC(OC)C(OC5CC(OC)C(OC6OC(C)C(OC7OC(CO)C(O)C(O)C7O)C(OC)C6O)C(C)O5)C(C)O4)CCC32C)C2(O)CCC(C(C)=O)C12C (stereo unspecified),Potency,[2],inactive
same,"activity change, negative = viability loss",[5],-7.24% [at 9.23 µM]
CCOc1ccccc1-n1c(C(C)N2CCN(C(=O)COc3ccc(Cl)cc3)CC2)nc2ccccc2c1=O (stereo unspecified),Potency,[2],inactive
same,Potency,[6],inactive
same,Potency,[7],0.0192 µM (active)
same,Potency,[8],10 µM (active)
same,Potency,[9],19.2 µM (active)
same,Potency,[5],916 nM (active) and 662 nM (active)
CC(C)(C)c1cc(C(C)(C)C)c2c(c1)C(O)(C(F)(F)F)C(=O)O2 (stereo unspecified),Potency,[2],inactive
same,Potency,[6],inactive
same,Potency,[5],inactive

# Source: PubChem BioAssay (NCATS)
